Source: PubChem BioAssay (EPA / NIEHS)
The source made the active and inactive calls. Rule for the calls: active = hit-call score of the fitted dose curve at least 0.9, where 1 is the maximum; inactive = score below 0.9.

Read-out: NAD(P)H dehydrogenase [quinone] 1 (NQO1), NQO1 (gene 1728)
Assay: LTEA_HepaRG_NQO1: Life Technologies and Expression Analysis (LTEA) Assay for NAD(P)H dehydrogenase [quinone] 1 (NQO1) using HepaRG (AID 2283526)
Details: mRNA level, 48 h; actives raise or lower the signal
Method: LTEA_HepaRG is a cell based, multiplexed-readout assay that uses HepaRG, a human liver cell line, with measurements taken at 48 hours after chemical dosing on a 96-well plate.LTEA_HepaRG_NQO1 is one of 102 assay component(s) measured in the LTEA HepaRG cell culture assay. It is a marker of Diseases associated with NQO1 include Tardive Dyskinesia and Childhood Leukemia.Data from the assay component LTEA_HepaRG_NQO1 was analyzed into 1 endpoint. This assay endpoint, LTEA_HepaRG_NQO1, was analyzed with bidirectional fitting relative to DMSO as the negative control and baseline of activity. Using a type of inducible reporter, measures of mRNA induction for gain or loss-of-signal activity can be used to understand regulation of transcription factor activity. To generalize the intended target to other relatable targets, this assay endpoint is annotated to the oxidoreductase intended target family, where the subfamily is quinone-acceptor.
A total of 1060 chemcials from the ToxCast library were tested in eight-point concentration-response experiments. Cell culture and cytotoxicity assays were conducted at Thermo Fisher Scientific's Custom Services facility (Madison, WI). A single lot of human HepaRG cells (Thermo Fisher Scientific, Frederick, MD) was used for the cell culture experiments. 96-well format collagen type I coated plates of human HepaRG cells were prepared using established methods. Briefly, cryopreserved HepaRG cells were thawed, plated at a density of approximately 100,000 cells/well in HepaRG Thaw, Plate, and General Purpose media (HPRG770, Thermo Fisher Scientific), and incubated for 48 hours. 0.5% DMSO was selected as vehicle control to balance the requisite need of DMSO in HepaRG cultures to maintain differentiation (for example, baseline metabolism, proportions of hepatocytes vs. cholangiocytes), while enabling further hepatic receptor pathway activation (for example, PXR and CAR) in response to chemical exposure. 48 hours after plating, the culture medium was replaced with HepaRG Serum-Free Incudtion Media. Cells were exposed to each test chemical in duplicate and maintained in CO2 incubators for another 48 hours. Chemical plates were thawed to room temperature and 200x concentrations of treatment groups were prepared. 8-point conentration-reponse curves were made with the highest exposure at 100 uM, followed by half-log dilutions, all in 0.5% DMSO. Each test plate contained variouse controls, induction positive controls (1mM phenobarbital), cytotoxicity positive controls ([…] aflatoxin B1), vehicle controls (0.5% DMSO), and total lysis controls (0.5% DMSO). Cell morphology images were taken using an Essen IncuCyte FLR automated microscope, with six 96-well plates imaged in about 24 minutes. Images were captured and exported and JPEG files. Spent culture media was transfered to black-well plates for the LDH assay, and remaining media was sorted at -80 C for later use. Cells were treated with RLT buffer and frozen until shipped for gene expression analysis. Total RNA was isolated from the cell suspension in 75 uL of Buffer RLT (Qiagen, Germantown, MD 20874) by Quintiles/Expression Analysis (Durham, NC) using a custom isolation procedure. Total RNA from each plate well was transferred to a preamplification plate. Fluidigm's 96.96 Dynamic ArrayTM (Fluidigm, Amsterdam, the Netherlands) technology was used for gene expression analyses by quantitative reverse transcription polymerase chain reaction (qRT-PCR, performed by Quintiles/Expression Analysis, Durham, NC)89. Standard TaqManTM Assays (Applied Biosystems/ThermoFisher Scientific, Foster City, CA) were used to assess the expression of 93 genes selected based on their selectivity and sensitivity to important hepatic receptors known to be modulated by environmental chemicals; importance in human hepatocyte functionality; and hepatotoxicity. […]

Row | Compound | outcome | AC50
1 | CCCCCCCCCCO | inactive | –
2 | FC(F)(F)C(F)(F)C(F)(F)C(F)(F)C(F)(F)C(F)(F)CCI | inactive | –
3 | CC(=O)Oc1ccccc1C(=O)O | inactive | –
4 | CNC(=O)[C@H]1O[C@@H](n2cnc3c(NCc4cc(Cl)ccc4OCc4cc(C)no4)ncnc32)[C@H](O)[C@@H]1N | inactive | –
5 | CC1(C)NC(=O)NC1=O | inactive | –
6 | OC[C@@H](O)[C@@H](O)[C@H](O)[C@H](O)CO | inactive | –
7 | CC=Cc1ccc(O)c(OC)c1 | inactive | –
8 | CCCCCCOCCO | inactive | –
9 | Cc1ccccc1Cl | inactive | –
10 | NCCO | inactive | –
11 | COc1ccc(S(=O)(=O)N2C(=O)[C@@](c3ccccc3OC)(N3C[C@H](O)C[C@H]3C(=O)N(C)C)c3cc(Cl)ccc32)c(OC)c1 | – | 29.5 µM (active)
12 | Cc1oc(-c2ccccc2)nc1CCOc1cccc2c1ccn2CCC(=O)O | inactive | –
13 | Nc1nc(N)c2nc(CNc3ccc(C(=O)N[C@@H](CCC(=O)O)C(=O)O)cc3)cnc2n1 | inactive | –
14 | COc1ccc(C)cc1N | inactive | –
15 | CCOc1ccc2c(c1)C(C)=CC(C)(C)N2 | inactive | –
16 | CCCCCCCC=O | inactive | –
17 | Nc1ccc(S(=O)(=O)c2ccc(N)cc2)cc1 | inactive | –
18 | CCCCCCCCCCCC(=O)OC | inactive | –
19 | NS(=O)(=O)c1cc2c(cc1Cl)NCNS2(=O)=O | inactive | –
20 | CC1(C)CC(N=C=O)CC(C)(CN=C=O)C1 (stereo not given) | inactive | –

Row | Compound | outcome | AC50
21 | CCOC(=O)CCC(=O)OCC | inactive | –
22 | CCCCCC(=O)O | inactive | –
23 | CC(C)(C)c1cc(O)c(C(C)(C)C)cc1O | – | 80.6 µM (active)
24 | CCOC(=O)C(C)(C)Oc1ccc(Cl)cc1 | inactive | –
25 | COc1cc(-c2nc(NC(=O)c3cc4cc(C)cc(C)c4n3CC(=O)O)sc2CCC2CCCCC2)c(OC)cc1Cl | – | 3.35 µM (active)
26 | Nc1ccccc1N | inactive | –
27 | CCCCc1ccc2c(n1)[C@@H](c1ccc(OC)cc1C[C@H](C)C(=O)O)[C@H](C(=O)O)[C@H]2c1ccc2c(c1)OCO2 | inactive | –
28 | Cc1cccc([N+](=O)[O-])c1C | inactive | –
29 | C[C@]12C=CC(=O)C=C1CC[C@@H]1[C@@H]2C(=O)C[C@@]2(C)[C@H]1CC[C@]2(O)C(=O)CO | inactive | –
30 | COc1cc(C=O)ccc1O | inactive | –
31 | C[Si]1(C)O[Si](C)(C)O[Si](C)(C)O[Si](C)(C)O1 | inactive | –
32 | O=c1[nH]cc(F)c(=O)[nH]1 | inactive | –
33 | CCCCN(CCCC)CCCC | inactive | –
34 | Cc1ccc(N(C)C)cc1 | inactive | –
35 | CN[C@H]1CC[C@@H](c2ccc(Cl)c(Cl)c2)c2ccc(S(N)(=O)=O)cc21 | inactive | –
36 | Nc1ccc2c(c1)C(=O)c1ccccc1C2=O | inactive | –
37 | Oc1ccc2c(c1)OC[C@@H](N1CCC(O)(c3ccc(F)cc3)CC1)[C@H]2O | inactive | –
38 | CCCCC(CC)COC(=O)CC(C(=O)OCC(CC)CCCC)S(=O)(=O)O (stereo not given) | inactive | –
39 | CCNc1cccc(C)c1 | inactive | –
40 | COc1cc(S(=O)(=O)O)c(C)cc1N=Nc1c(O)ccc2cc(S(=O)(=O)O)ccc12 | inactive | –
